# Activity calls are given as the source filed them. Unless noted, how the calls were made is not given here.
# Legend:
# [1] = compound effects on lung adenocarcinoma cell viability – A549, calcein-AM fluorescence, 48 h, basal, profiling panel (AID 1162); conditions: higher = more signal; further: test concentration not given here
# [2] = compound effects on differentiated 3T3-L1 adipocyte viability – cell-based, 3T3-L1 adipocytes, calcein-AM fluorescence, 48 h, basal, profiling panel (AID 1163); conditions: 3T3-L1 adipocytes viability, higher = more signal; further: test concentration not given here
# [3] = compound effects on hepatocellular carcinoma cell viability – HepG2, calcein-AM fluorescence, 48 h, basal, profiling panel (AID 1164); conditions: higher = more signal; further: test concentration not given here
# [4] = compound effects on multiple myeloma cell viability – MM1S, calcein-AM fluorescence, 48 h, basal, profiling panel (AID 1165); conditions: higher = more signal; further: test concentration not given here
# [5] = calcein-AM signal in unstimulated myeloma cells – cell-based, calcein-AM fluorescence, 48 h, PK04 Diversity Set, profiling panel (AID 1166); conditions: RPMI8226 myeloma viability, higher = more signal;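 further: cells grown under basal conditions without added stimulus; test concentration not given here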
# [6] = JC-1 mitochondrial signal, unstimulated HepG2 cells – cell-based, JC-1 fluorescence, 24 h, 100 nL compound, profiling panel (AID 1167); conditions: HepG2 mitochondrial potential, higher = more signal; further: test concentration not given here
# [7] = JC-1 mitochondrial signal, unstimulated adipocytes – cell-based, JC-1 fluorescence, 3T3-L1 adipocytes, 24 h, 100 nL compound, profiling panel (AID 1168); conditions: JC-1 mitochondrial fluorescence, higher = more signal, called active from +8 up or from −8 down; further: test concentration not given here
# [8] = JC-1 mitochondrial signal, unstimulated myeloma cells – cell-based, JC-1 fluorescence, RPMI8226, 24 h, 100 nL compound, profiling panel (AID 1169); conditions: JC-1 mitochondrial potential fluorescence, higher = more signal; further: test concentration not given here
# [9] = JC-1 mitochondrial signal, unstimulated MM1S myeloma – cell-based, JC-1 fluorescence, 24 h, 100 nL compound, profiling panel (AID 1170); conditions: MM1S mitochondrial potential, higher = more signal; further: test concentration not given here
# [10] = resazurin metabolic signal in A549 cells – cell-based, resazurin fluorescence, 24 h, PK04 Diversity Set, profiling panel (AID 1171); conditions: A549 viability, higher = more signal, called active from +8 up or from −8 down; further: test concentration not given here
# [11] = resazurin metabolic signal in HepG2 cells – cell-based, resazurin fluorescence, 24 h, PK04 Diversity Set, profiling panel (AID 1172); conditions: HepG2 viability, higher = more signal; further: test concentration not given here
# [12] = budding yeast growth changes without added modifier – OD600, strain BY4716, 24 h, basal condition, primary screen (AID 1173); conditions: S. cerevisiae BY4716 growth, OD600, 24 h; higher = more signal, called active from +8 up or from −8 down
# [13] = viability profiling in MM1S myeloma cells – cell-based, resazurin fluorescence, basal, 24 h, PK04 Diversity Set, profiling panel (AID 1174); conditions: higher = more signal, called active from +8 up or from −8 down; further: test concentration not given here
# [14] = molecular target: Dihydroorotate dehydrogenase (quinone), mitochondrial (Plasmodium falciparum (isolate 3D7)) (UniProt Q08210); assay: inhibition of P. falciparum DHODH – biochemical, C-terminal His tag, absorbance 600 nm, primary screen (AID 1175); conditions: PfDHODH enzyme, DCIP absorbance 600 nm; higher = more signal, called active from +8 up or from −8 down;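 further: recombinant parasite enzyme with a five histidine tag at its C terminus; test concentration not given here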
# Dihydroorotate dehydrogenase (quinone), mitochondrial (Plasmodium falciparum (isolate 3D7)), sequence (Q08210 whole entry, looked up): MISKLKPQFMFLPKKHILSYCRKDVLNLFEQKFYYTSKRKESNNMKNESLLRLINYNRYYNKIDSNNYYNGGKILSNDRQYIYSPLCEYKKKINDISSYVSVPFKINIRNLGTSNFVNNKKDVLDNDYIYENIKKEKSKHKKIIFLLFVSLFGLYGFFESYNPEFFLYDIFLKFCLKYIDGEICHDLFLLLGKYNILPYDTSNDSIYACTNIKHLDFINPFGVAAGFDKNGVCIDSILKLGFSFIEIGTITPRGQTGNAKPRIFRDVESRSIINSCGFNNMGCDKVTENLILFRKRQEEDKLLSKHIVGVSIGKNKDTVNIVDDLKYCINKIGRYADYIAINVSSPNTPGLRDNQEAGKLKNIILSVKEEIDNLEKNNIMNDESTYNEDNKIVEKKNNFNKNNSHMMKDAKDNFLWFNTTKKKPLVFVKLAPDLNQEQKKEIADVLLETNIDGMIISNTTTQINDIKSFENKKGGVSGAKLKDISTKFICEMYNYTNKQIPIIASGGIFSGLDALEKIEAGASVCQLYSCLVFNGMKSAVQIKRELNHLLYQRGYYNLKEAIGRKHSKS
# [15] = inhibition of PAO1 biofilm formation – strain PAO1, LB-PBS medium, absorbance 600 nm, primary screen (AID 1176); further: test concentration not given here; conditions: P. aeruginosa PAO1 growth/biofilm, A600, 12 h; higher = more signal
# [16] = growth modulation of vineyard yeast isolate – strain RM11-1a, OD600, basal, 24 h, primary screen (AID 1177);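 further: cultures grown under basal conditions with no added stressor; test concentration not given here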; conditions: S. cerevisiae RM11-1a growth, OD600, 24 h; higher = more signal, called active from +8 up or from −8 down
# [17] = growth of efflux-deficient E. coli DRC39 – strain DRC39, OD650, 24 h, E. coli filamentation inducers, primary screen (AID 1178);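 further: growth measured as culture turbidity by optical density at 650 nm; test concentration not given here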; conditions: E. coli DRC39 acrAB, higher = more signal, called active from +8 up or from −8 down
# [18] = growth of efflux-deficient E. coli DRC39 – strain DRC39, OD650, 48 h, E. coli filamentation inducers, primary screen (AID 1179);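 further: screen aims at cell division blockers that make cells filament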; conditions: E. coli DRC39 delta-acrAB growth, higher = more signal, called active from +8 up or from −8 down
# [19] = viability profiling in RPMI8226 myeloma cells – cell-based, resazurin fluorescence, basal, 24 h, PK04 Diversity Set, profiling panel (AID 1180); conditions: higher = more signal;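 further: RPMI8826 multiple myeloma cell line at 5000 cells per well; test concentration not given here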
# [20] = molecular target: E3 ubiquitin-protein ligase XIAP (Homo sapiens) (UniProt P98170); assay: small molecules binding XIAP protein – biophysical, small-molecule microarray, fluorescence 635 nm, primary screen (AID 1181); conditions: higher = more signal;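 further: score merges 667 nm emission and signal to noise over triplicate slides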
# E3 ubiquitin-protein ligase XIAP (Homo sapiens), sequence (P98170 whole entry, looked up): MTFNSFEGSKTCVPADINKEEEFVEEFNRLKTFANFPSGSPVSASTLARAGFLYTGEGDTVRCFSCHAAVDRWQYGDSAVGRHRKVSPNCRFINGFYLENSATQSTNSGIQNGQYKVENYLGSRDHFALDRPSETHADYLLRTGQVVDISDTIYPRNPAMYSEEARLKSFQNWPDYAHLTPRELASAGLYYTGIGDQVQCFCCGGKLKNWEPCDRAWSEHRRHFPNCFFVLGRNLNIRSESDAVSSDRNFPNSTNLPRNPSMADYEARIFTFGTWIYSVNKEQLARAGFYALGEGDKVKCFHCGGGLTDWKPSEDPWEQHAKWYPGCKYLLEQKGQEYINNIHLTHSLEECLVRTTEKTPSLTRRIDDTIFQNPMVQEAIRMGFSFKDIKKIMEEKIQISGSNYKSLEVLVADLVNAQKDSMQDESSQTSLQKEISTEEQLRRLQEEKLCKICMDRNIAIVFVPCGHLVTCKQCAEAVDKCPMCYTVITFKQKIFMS
Structure (SMILES),z-score [1],z-score [2],z-score [3],z-score [4],z-score [5],z-score [6],z-score [7],z-score [8],z-score [9],z-score [10],z-score [11],z-score [12],z-score [13],composite z-score [14],z-score [15],z-score [16],z-score [17],z-score [18],z-score [19],composite z-score [20]
CON(C)C(=O)C=C1C[C@@H](c2cccc(Cl)c2)O[C@@H](c2cccc(Cl)c2)O1,-1.5,0.559,-2.18,-2.44,-4.18,3.67,0.748 (inactive),-1.09,-1.16,2.23 (inactive),0.485,-0.283 (inactive),0.0896 (inactive),-0.558 (inactive),-0.184 (inactive),1.21 (inactive),-0.471 (inactive),0.134 (inactive),0.515,-0.0827
CC(C)OC(=O)CC(=O)CC(O)c1cccc(C#N)c1 (stereo not given),1.59,0.136,0.886,0.387,0.518,0.575,0.837 (inactive),0.105,-1.56,0.481 (inactive),0.532,-0.167 (inactive),0.343 (inactive),-1.29 (inactive),0.533 (inactive),-0.828 (inactive),0.283 (inactive),1.93 (inactive),-0.0069,-0.267
CC(C)CN1C(=O)[C@@]2(c3ccc([N+](=O)[O-])cc3)CC(=O)N(CC34CC5CC(CC(C5)C3)C4)[C@@H]2c2ccc(CO)cc21,-0.181,1.04,-0.744,-0.0484,-0.544,-0.849,-0.316 (inactive),0.833,-2.29,-0.186 (inactive),-1.64,-0.22 (inactive),0.113 (inactive),-4.84 (inactive),0.146 (inactive),-0.855 (inactive),0.197 (inactive),-0.213 (inactive),0.248,-0.289
CCOC(=O)[C@@H]1[C@@H]2C(=O)N(CC)C(=O)[C@@H]2C[C@@H]1Sc1ccccc1,-0.992,-1.04,-0.971,-0.223,-0.0967,-0.644,0.186 (inactive),-0.28,-1.29,1.06 (inactive),0.0632,-0.325 (inactive),-0.33 (inactive),0.917 (inactive),0.257 (inactive),0.866 (inactive),-0.638 (inactive),-0.894 (inactive),-0.458,-0.127
COCCOC(=O)N1C(=O)[C@@]2(c3cc(C#CC4(O)CCCCCC4)ccc31)[C@H](C(N)=O)[C@H]1C(=O)O[C@H](c3ccccc3)[C@H](c3ccccc3)N1[C@@H]2c1ccccc1OCCO,-1.86,0.73,-4.88,-3.42,-4.59,-2.32,1.57 (inactive),-1.17,-1.7,-2.63 (inactive),-1.85,0.707 (inactive),-7.01 (inactive),1.34 (inactive),1.68 (inactive),2.26 (inactive),-0.735 (inactive),-0.719 (inactive),-6.48,-0.229
CC(C)c1ccc(NN2C(C(O)c3ccco3)C=CC3C(=O)N(c4ccccc4)C(=O)C32)cc1 (stereo not given),0.983,-1.49,0.842,-0.155,-0.166,-1.14,-0.473 (inactive),0.473,-0.921,-0.635 (inactive),-0.517,-2.51 (inactive),-1.23 (inactive),0.325 (inactive),1.07 (inactive),0.921 (inactive),-0.609 (inactive),0.245 (inactive),-0.695,-0.0026
CCOC(=O)[C@H]1C/C=C/C[C@H](C(=O)OCC)C(=O)O[C@H]2[C@@H](OC)O[C@H](CO)[C@@H](OC(=O)CCc3ccccc3)[C@@H]2OC1=O,0.837,0.342,0.957,0.269,0.331,0.957,0.352 (inactive),0.655,-0.533,-0.553 (inactive),-0.144,-1.08 (inactive),0.204 (inactive),-0.915 (inactive),0.759 (inactive),-0.143 (inactive),0.735 (inactive),0.558 (inactive),0.116,0.023
COc1ccc(C(O)C2C=CC3C(=O)N(C)C(=O)C3N2N2CCCCC2)cc1 (stereo not given),-0.972,0.0526,0.133,-0.207,-0.0882,-0.49,0.0216 (inactive),-0.176,0.188,0.014 (inactive),-0.197,0.381 (inactive),-0.8 (inactive),0.0624 (inactive),0.49 (inactive),-0.378 (inactive),-0.584 (inactive),-0.858 (inactive),-0.267,0.0728
C=CC[C@@]1(C(=O)O)N=C(c2ccc(OCCCO)cc2)O[C@@H]1c1ccccc1,0.819,-0.563,1.59,0.576,-0.252,0.89,0.995 (inactive),-0.462,-0.341,0.353 (inactive),1.53,-1.07 (inactive),0.753 (inactive),0.977 (inactive),-0.568 (inactive),0.0596 (inactive),-0.0277 (inactive),1.2 (inactive),1.4,0.559

# — PubChem BioAssay
